# Columns and labels:
# [1] = molecular target: Sphingosine kinase 1 (Homo sapiens) (UniProt Q9NYA1); conditions: at 1 µM;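 note: mean SPHK1 inhibition value reported from the GSK PKIS kinase panel screen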
# [2] = molecular target: T1, Sphingosine kinase 2 (Homo sapiens) (UniProt Q9NRA0); conditions: at 0.1 µM
# T1 sequence (whole entry): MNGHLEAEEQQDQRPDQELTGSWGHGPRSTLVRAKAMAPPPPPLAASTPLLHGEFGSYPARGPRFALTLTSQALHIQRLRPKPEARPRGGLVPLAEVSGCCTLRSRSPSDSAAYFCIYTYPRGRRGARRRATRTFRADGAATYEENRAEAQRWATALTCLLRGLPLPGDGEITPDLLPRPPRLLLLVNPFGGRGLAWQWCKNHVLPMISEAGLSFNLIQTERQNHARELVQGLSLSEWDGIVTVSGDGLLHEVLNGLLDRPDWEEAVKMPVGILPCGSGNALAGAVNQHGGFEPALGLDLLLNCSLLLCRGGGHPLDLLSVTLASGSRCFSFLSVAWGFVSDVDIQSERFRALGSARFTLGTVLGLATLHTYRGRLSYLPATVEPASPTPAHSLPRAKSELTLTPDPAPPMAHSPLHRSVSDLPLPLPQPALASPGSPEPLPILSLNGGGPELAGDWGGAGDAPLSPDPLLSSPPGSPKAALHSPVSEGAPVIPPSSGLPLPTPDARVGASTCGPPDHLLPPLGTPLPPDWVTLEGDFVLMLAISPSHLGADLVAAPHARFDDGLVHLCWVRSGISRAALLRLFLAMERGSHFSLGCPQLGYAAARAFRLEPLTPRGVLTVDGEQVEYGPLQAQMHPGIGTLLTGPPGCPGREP
# [3] = molecular target: T1, Sphingosine kinase 2 (Homo sapiens); conditions: at 1 µM
# [4] = molecular target: Casein kinase II subunit alpha (Homo sapiens) (UniProt P68400); conditions: at 0.1 µM
# [5] = molecular target: Casein kinase II subunit alpha (Homo sapiens) (UniProt P68400); conditions: at 1 µM
# [6] = molecular target: T2, Inhibitor of nuclear factor kappa-B kinase subunit alpha (Homo sapiens) (UniProt O15111); conditions: at 0.1 µM
# T2 sequence (whole entry): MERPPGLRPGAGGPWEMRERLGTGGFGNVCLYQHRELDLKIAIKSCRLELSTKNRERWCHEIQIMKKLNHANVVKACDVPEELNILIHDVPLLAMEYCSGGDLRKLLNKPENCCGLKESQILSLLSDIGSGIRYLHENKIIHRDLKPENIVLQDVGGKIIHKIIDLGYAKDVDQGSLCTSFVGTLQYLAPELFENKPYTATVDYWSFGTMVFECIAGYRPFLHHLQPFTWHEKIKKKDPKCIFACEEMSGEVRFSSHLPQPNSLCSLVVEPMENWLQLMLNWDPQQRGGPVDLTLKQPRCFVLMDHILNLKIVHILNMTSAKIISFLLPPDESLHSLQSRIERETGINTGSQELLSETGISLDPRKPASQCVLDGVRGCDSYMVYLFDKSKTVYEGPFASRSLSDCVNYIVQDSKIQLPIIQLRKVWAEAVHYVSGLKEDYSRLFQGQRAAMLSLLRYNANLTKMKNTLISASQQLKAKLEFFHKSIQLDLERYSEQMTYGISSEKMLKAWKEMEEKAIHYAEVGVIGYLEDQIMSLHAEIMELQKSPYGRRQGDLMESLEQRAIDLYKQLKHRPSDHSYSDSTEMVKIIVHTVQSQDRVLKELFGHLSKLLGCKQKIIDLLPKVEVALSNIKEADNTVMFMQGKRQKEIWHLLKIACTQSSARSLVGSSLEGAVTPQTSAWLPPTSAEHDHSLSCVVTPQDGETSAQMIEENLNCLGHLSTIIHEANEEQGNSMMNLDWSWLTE
# [7] = molecular target: T2, Inhibitor of nuclear factor kappa-B kinase subunit alpha (Homo sapiens); conditions: at 1 µM
# [8] = molecular target: T3, Inhibitor of nuclear factor kappa-B kinase subunit beta (Homo sapiens) (UniProt O14920); conditions: at 0.1 µM
# T3 sequence (whole entry): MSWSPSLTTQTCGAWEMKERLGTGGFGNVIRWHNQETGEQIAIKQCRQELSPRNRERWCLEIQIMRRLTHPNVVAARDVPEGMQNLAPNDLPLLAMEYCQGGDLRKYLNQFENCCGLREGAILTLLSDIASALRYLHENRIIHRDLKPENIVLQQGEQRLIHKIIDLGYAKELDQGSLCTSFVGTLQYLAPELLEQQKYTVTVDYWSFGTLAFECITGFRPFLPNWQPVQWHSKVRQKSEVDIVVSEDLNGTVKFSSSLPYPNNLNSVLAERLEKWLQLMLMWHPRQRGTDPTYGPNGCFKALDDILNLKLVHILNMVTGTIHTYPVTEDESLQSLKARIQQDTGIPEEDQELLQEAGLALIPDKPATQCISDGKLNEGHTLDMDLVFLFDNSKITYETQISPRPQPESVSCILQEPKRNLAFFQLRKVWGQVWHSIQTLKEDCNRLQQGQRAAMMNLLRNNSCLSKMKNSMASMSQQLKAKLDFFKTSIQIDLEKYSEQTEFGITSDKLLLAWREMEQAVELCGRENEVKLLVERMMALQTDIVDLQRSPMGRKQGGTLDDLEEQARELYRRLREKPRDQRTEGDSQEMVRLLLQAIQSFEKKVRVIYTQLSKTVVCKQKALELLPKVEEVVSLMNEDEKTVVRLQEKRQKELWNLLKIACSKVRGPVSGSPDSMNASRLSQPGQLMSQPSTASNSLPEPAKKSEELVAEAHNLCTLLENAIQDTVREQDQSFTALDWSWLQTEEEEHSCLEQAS
# [9] = molecular target: T3, Inhibitor of nuclear factor kappa-B kinase subunit beta (Homo sapiens); conditions: at 1 µM
# [10] = molecular target: T4, Inhibitor of nuclear factor kappa-B kinase subunit epsilon (Homo sapiens) (UniProt Q14164); conditions: at 0.1 µM
# T4 sequence (whole entry): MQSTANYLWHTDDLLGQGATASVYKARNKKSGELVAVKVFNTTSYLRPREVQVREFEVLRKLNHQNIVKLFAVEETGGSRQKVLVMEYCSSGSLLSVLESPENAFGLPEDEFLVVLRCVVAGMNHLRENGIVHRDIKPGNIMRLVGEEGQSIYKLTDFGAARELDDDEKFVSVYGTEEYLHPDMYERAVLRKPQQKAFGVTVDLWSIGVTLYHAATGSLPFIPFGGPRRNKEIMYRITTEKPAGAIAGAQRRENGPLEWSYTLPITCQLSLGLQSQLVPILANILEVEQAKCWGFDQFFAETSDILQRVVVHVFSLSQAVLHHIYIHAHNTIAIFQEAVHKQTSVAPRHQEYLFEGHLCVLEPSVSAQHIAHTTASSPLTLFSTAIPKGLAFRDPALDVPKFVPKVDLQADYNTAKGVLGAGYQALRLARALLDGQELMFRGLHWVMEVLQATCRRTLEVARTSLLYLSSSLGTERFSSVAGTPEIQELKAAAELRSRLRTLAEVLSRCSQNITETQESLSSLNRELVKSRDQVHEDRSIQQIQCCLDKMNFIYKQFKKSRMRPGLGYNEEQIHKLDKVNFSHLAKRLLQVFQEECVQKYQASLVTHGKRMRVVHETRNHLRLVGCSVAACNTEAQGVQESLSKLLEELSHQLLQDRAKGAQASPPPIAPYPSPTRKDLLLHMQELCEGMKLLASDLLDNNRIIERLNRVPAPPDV
# [11] = molecular target: T4, Inhibitor of nuclear factor kappa-B kinase subunit epsilon (Homo sapiens); conditions: at 1 µM
# [12] = molecular target: T5, Serine/threonine-protein kinase Nek1 (Homo sapiens) (UniProt Q96PY6); conditions: at 0.1 µM
# T5 sequence (whole entry): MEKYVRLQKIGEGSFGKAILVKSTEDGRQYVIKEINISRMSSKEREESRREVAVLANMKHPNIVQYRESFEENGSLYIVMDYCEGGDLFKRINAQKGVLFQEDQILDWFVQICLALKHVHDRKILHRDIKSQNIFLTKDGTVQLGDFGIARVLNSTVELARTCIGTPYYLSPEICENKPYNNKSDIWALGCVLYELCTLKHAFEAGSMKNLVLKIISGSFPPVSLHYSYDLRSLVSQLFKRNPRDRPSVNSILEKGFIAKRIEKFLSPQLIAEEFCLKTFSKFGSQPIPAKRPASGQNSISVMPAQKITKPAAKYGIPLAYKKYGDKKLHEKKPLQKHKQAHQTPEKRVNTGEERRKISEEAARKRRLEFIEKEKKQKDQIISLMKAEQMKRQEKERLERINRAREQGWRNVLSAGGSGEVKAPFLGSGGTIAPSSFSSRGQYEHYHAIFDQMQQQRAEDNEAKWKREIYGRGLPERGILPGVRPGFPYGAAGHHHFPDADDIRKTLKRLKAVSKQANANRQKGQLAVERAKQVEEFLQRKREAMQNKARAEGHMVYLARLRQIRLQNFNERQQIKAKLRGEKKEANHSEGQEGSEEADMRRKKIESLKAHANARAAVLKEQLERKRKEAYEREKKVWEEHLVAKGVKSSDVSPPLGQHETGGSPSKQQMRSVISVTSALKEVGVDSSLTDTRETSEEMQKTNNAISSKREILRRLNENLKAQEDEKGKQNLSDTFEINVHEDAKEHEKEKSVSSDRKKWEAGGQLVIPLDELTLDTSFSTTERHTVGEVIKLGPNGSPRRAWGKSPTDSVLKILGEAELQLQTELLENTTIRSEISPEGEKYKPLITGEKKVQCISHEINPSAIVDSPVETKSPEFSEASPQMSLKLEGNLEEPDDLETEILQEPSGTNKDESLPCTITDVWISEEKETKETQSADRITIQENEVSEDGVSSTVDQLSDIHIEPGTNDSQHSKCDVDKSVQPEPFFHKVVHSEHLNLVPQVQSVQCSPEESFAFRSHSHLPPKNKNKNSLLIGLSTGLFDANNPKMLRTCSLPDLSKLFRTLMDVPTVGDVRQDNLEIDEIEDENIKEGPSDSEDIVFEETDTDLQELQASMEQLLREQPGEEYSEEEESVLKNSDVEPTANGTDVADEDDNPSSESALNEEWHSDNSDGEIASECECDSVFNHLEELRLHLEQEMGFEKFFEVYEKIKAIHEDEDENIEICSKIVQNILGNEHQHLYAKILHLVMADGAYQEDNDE
# [13] = molecular target: T5, Serine/threonine-protein kinase Nek1 (Homo sapiens); conditions: at 1 µM
# [14] = molecular target: T6, Serine/threonine-protein kinase Nek2 (Homo sapiens) (UniProt P51955); conditions: at 0.1 µM
# T6 sequence (whole entry): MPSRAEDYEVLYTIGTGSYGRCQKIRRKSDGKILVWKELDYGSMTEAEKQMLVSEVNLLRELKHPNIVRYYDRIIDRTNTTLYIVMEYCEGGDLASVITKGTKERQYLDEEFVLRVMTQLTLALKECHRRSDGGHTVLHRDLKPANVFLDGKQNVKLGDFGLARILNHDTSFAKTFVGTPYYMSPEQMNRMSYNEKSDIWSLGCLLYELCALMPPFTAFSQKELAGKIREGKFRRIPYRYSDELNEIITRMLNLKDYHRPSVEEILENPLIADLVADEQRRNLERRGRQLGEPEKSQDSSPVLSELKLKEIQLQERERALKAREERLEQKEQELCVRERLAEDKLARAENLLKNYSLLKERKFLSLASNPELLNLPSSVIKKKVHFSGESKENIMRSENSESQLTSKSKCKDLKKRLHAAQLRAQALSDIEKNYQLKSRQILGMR
# [15] = molecular target: T6, Serine/threonine-protein kinase Nek2 (Homo sapiens); conditions: at 1 µM
# [16] = molecular target: Serine/threonine-protein kinase Nek6 (Homo sapiens) (UniProt Q9HC98); conditions: at 0.1 µM
# [17] = molecular target: Serine/threonine-protein kinase Nek6 (Homo sapiens) (UniProt Q9HC98); conditions: at 1 µM
# [18] = molecular target: Serine/threonine-protein kinase Nek7 (Homo sapiens) (UniProt Q8TDX7); conditions: at 0.1 µM
# [19] = molecular target: Serine/threonine-protein kinase Nek7 (Homo sapiens) (UniProt Q8TDX7); conditions: at 1 µM
# [20] = molecular target: T7, Serine/threonine-protein kinase Nek9 (Homo sapiens) (UniProt Q8TD19); conditions: at 0.1 µM;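 note: reported value is the mean percent inhibition of NEK9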
# T7 sequence (whole entry): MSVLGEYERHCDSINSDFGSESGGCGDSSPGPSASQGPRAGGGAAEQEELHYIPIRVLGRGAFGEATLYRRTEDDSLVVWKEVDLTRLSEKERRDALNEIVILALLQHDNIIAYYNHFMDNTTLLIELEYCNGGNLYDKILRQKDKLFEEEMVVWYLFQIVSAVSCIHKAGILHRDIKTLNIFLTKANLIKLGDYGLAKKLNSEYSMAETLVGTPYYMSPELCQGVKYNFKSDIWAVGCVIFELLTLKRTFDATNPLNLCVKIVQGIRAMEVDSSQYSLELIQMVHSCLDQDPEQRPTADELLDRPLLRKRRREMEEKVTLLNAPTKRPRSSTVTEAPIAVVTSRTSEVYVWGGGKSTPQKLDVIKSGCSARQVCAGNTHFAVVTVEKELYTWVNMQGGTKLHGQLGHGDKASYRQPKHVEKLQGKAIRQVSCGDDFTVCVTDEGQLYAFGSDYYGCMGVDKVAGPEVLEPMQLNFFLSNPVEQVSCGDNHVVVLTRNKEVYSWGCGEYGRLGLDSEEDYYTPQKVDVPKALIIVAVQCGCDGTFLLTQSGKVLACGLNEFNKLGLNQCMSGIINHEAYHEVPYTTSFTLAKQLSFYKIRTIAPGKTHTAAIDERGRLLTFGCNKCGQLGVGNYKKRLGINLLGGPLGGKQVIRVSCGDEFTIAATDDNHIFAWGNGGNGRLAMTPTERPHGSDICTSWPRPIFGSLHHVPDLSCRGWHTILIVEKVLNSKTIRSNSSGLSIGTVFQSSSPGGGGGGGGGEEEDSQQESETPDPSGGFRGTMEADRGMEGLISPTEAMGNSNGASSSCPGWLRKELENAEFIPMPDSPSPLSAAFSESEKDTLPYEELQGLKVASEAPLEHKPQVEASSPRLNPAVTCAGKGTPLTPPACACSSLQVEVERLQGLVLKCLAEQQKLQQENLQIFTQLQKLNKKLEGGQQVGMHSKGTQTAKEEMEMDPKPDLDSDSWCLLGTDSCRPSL
# Serine/threonine-protein kinase Nek7 (Homo sapiens), sequence (Q8TDX7 whole entry, looked up): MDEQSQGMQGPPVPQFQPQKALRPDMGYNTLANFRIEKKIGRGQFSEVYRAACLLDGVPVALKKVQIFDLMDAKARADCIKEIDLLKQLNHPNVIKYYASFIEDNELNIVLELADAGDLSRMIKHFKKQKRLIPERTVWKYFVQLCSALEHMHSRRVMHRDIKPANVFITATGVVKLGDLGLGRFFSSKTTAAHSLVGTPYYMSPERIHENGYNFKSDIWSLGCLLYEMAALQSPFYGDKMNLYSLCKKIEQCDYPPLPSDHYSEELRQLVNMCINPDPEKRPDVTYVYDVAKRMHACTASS
# Casein kinase II subunit alpha (Homo sapiens), sequence (P68400 whole entry, looked up): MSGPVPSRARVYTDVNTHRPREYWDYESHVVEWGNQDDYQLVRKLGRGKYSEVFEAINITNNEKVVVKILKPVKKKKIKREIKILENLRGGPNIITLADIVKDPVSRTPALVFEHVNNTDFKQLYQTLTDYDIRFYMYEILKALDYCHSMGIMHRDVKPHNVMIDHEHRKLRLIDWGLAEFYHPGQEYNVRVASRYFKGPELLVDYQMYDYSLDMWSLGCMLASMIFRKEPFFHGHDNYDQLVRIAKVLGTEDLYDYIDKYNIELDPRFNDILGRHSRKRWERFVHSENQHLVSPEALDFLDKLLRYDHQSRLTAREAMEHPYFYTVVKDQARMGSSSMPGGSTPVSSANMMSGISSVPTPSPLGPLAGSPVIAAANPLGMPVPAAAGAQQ
# Serine/threonine-protein kinase Nek6 (Homo sapiens), sequence (Q9HC98 whole entry): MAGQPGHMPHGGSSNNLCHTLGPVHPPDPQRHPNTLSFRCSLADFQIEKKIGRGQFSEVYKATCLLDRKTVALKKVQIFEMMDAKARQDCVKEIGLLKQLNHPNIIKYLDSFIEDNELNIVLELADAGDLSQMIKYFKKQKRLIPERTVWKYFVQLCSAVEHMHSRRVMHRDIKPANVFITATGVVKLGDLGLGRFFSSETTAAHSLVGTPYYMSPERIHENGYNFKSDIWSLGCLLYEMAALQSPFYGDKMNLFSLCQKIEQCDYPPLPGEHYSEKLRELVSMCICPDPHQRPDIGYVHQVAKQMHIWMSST
# Sphingosine kinase 1 (Homo sapiens), sequence (Q9NYA1 whole entry): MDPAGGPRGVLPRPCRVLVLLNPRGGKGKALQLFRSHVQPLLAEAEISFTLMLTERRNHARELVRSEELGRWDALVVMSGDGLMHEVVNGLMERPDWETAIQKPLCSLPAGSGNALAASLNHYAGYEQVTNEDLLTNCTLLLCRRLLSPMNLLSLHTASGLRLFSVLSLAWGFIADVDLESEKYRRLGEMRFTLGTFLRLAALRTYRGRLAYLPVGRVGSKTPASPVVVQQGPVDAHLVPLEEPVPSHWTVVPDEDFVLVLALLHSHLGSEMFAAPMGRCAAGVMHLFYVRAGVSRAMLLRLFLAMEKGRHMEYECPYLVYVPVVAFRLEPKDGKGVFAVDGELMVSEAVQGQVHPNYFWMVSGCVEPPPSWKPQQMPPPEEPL
SMILES,inhibition [1] [%],inhibition [2] [%],inhibition [3] [%],inhibition [4] [%],inhibition [5] [%],inhibition [6] [%],inhibition [7] [%],inhibition [8] [%],inhibition [9] [%],inhibition [10] [%],inhibition [11] [%],inhibition [12] [%],inhibition [13] [%],inhibition [14] [%],inhibition [15] [%],inhibition [16] [%],inhibition [17] [%],inhibition [18] [%],inhibition [19] [%],inhibition [20] [%]
O=C1NC(=O)C(c2cccc(Cl)c2)=C1Nc1ccc(Cl)c(C(=O)O)c1,2.31,-0.06,0.61,2.24,7.88,2.51,-0.25,3.73,4.76,6.56,6.69,2.39,1.69,3.91,3.63,2.53,5.19,2.65,1.25,-5.63
Nc1nccc(-c2c(-c3ccc(F)cc3)ncn2C2CCC(O)CC2)n1 (stereo not given),-4.02,2.29,0.26,-0.03,1.03,2.77,5.56,0.1,-1.66,-3.9,-2.64,-1.36,0.03,-2.37,-3.67,-4.15,-1.66,-2.24,-4.78,2.41

# — ChEMBL document CHEMBL1961873, “Compounds: GSK PKIS; Assays: Nanosyn kinase panel” (2012)
